Out of some 68,000 compounds screened, about 2,700 (4%) showed an effect of 50% or more. Shown is part of a subset that was picked to be rich in strong results.

This is an account of results in ChEMBL document CHEMBL4513216, “Probing the Open Global Health Chemical Diversity Library for Multistage-Active Starting Points for Next-Generation Antimalarials” (ACS Infect Dis, 2020).

In this experiment the test system is Plasmodium berghei. The experiment can be described thus: Screen against P. berghei liver stage (PbLuc), transformed with Luciferase, at 2uM. The experiment is classed as functional, HepG2. Particulars: tested at 2 uM.
As to `O=C(NCc1ccccc1)[C@H]1C[C@H]2CN(S(=O)(=O)C3CC3)C[C@@H]1O2`, the INHIBITION is recorded as 14.94%. The figure for `Cc1cc(C(C)NC(=O)c2cnc3onc(C)c3c2)c(C)o1` (stereo not given) is 4.49%. Take `O=C(NCc1ccnc(OCC(F)(F)F)c1)NCC1CCOC1` (stereo not given): the INHIBITION came out at -3.72%. With `CCCc1noc(C2CCN(S(=O)(=O)c3cccs3)CC2)n1`, the INHIBITION is recorded as -64.06%. For the molecule `O=C(CCc1ccsc1)NS(=O)(=O)Cc1ccon1`, the INHIBITION is recorded as -6.64%. The value for `CCc1ccc(CN2CCc3[nH]nc(C(=O)N4CCNC(=O)C4)c3C2)o1` was -15.83%; that for `CC(=O)N1CCC2(CC1)COC(COCc1ccccn1)C2` (stereo not given) was 53.55%.

Consider `O=C(c1ccc2[nH]c(=O)[nH]c2c1)N1CCC(Nc2cccnn2)CC1`, for which the INHIBITION came out at 53.45%. Consider `Cc1nc(C2CCCN(C(=O)c3ccco3)C2)no1` (stereo not given), for which the INHIBITION turned out to be 51.32%. Take `Cc1c(F)cccc1S(=O)(=O)NC(C)(C)CN`: the INHIBITION is reported as 36.53%. Turning to `Cc1nc(C)c(C(=O)N2CCc3nnc(C4CCCCN4C)n3CC2)s1` (stereo not given), the INHIBITION worked out at 26.44%. On to `Cc1nc2c(C)cccc2cc1C(=O)N1CCC2(CCN(C)CC2)C1`, for which the INHIBITION is -30.77%. For `CC(C(=O)Nc1ccc(N2CCCCC2)nc1)n1ccnc1` (stereo not given), the INHIBITION was found to be -34.5%. `Cc1noc(C)c1CN(C)C(=O)Cn1c(=O)n(C)c2ccccc21`: the INHIBITION worked out at -43.5%. For `COc1cccc(F)c1C(C)NC(=O)NCc1ccnc(C)n1` (stereo not given), the INHIBITION came out at -38.35%. In the case of `O=C(NC1CC1)N1C[C@H]2CN(c3ccccc3)C(=O)[C@H]2C1`, the INHIBITION was -0.9%. With `CC(=O)N1CCOC(c2cc(N3CC(O)C3)nc(C)n2)C1` (stereo not given), the INHIBITION is 18.8%.

Regarding `Cc1c(C2CC2)n[nH]c1NC(=O)C1CCCN(C(=O)NCC(C)C)C1` (stereo not given), the INHIBITION came out at -7.81%. For `O=C(c1cnccn1)N1CCOCC2(CCN(C3CCOCC3)C2)C1` (stereo not given), the INHIBITION stood at 26.14%.

In the case of `CS(=O)(=O)NCc1cc(-c2cc(F)cc(F)c2)nc(N2CC[C@H](O)C2)n1`, the INHIBITION came out at 4.66%. With `COc1cc(C2c3c(n[nH]c3C)N=C3COC(=O)C32)cc(Br)c1O` (stereo not given), the INHIBITION is on record as 37.18%. As to `Cc1nn(C)c2c(N3CCN(C(=O)C(C)C)CC3)ncnc12`, the INHIBITION is reported as 31.57%. As for `Cc1cccc2nc(CN3CCCC3Cn3cncn3)cn12` (stereo not given), the INHIBITION stood at 78.28%.

Take `O=C(NCCOc1ccccc1)NCC(O)c1cccs1` (stereo not given): the INHIBITION was -85.29%.

As to `COc1ccc(CNC(=O)c2ccc(Br)cn2)cc1`, the INHIBITION turned out to be 21.97%. As to `CN(Cc1ccccc1)C(=O)[C@@H]1Cc2[nH]cnc2CN1C`, the INHIBITION was 4.59%. The value for `CCN(CC)c1nc2sc(C(=O)NCC(=O)OC)cc2s1` was 5.1%; that for `COCC(O)CN(C)C(=O)NC1CCN(Cc2ccccn2)CC1` (stereo not given) was 54.85%; that for `Cc1ccc(CN(Cc2ccccn2)C(=O)C2CCCCCN2C)s1` (stereo not given) was -42.41%. On to `Nc1nnc(SCc2cc(=O)n3c4c(sc3n2)CCCC4)[nH]1`, for which the INHIBITION stood at -0.04%. Take `CCn1cc(S(=O)(=O)NCC(OC)c2cccc(Cl)c2)cn1` (stereo not given): the INHIBITION is 31.78%. With `Cc1noc([C@@H]2C[C@H]3OCC[C@H]3N(Cc3ccoc3)C2)n1`, the INHIBITION is 51.26%. The value for `CC(Cn1ccnc1)NC(=O)NCCc1ccc2c(c1)OCCO2` (stereo not given) was -14.3%; that for `CNS(=O)(=O)c1ccc(CNC(=O)C2CCCO2)cc1` (stereo not given) was 52.17%. Consider `COc1cccc2c1ccn2CCNC(=O)CC(C)C`, for which the INHIBITION is recorded as -55.67%. For the molecule `Cc1nc([C@H]2C[C@@H]3CCN(Cc4scnc4C)C[C@H]3O2)no1`, the INHIBITION was 40.64%. For the molecule `Cc1nn(C)c(N2CCOCC2)c1CNCc1ccccc1CO`, the INHIBITION stood at 50.18%. With `O=C(Nc1cccc(C2SCCS2)c1)C1CCCN1c1nccs1` (stereo not given), the INHIBITION is -7.88%.

On to `CC(C)c1noc(CS(=O)(=O)CC(=O)NCc2cccs2)n1`, for which the INHIBITION stood at 20.74%. On to `Clc1cccc(N[C@H]2CCCN[C@H]2Cc2ccccc2)c1`, for which the INHIBITION is -34.37%. On to `O=C([C@H]1C[C@@H]2CCN(C3CCOCC3)C[C@H]2O1)N1CCCC1`, for which the INHIBITION was determined as 18.65%.

In the case of `Cc1cc(C(=O)N2CCC3(CCNCC3)CC2)c2cccc(C)c2n1`, the INHIBITION was found to be -26.08%.

For `Cn1c(C2CC2)nc2c1CCN(CCOc1cccc(F)c1)C2`, the INHIBITION came to -9.49%. As for `CC(C)c1noc(CN2CCN(C(=O)c3cccnc3O)CC2)n1`, the INHIBITION is recorded as -2.82%. In the case of `Cc1cnn(C2CCCN(C(=O)c3ccccc3-n3cnnn3)C2)c1` (stereo not given), the INHIBITION is given as -31.16%.

For the molecule `CC/C(C)=C/CCN1CCN(C)C2(CCNC(=O)CC2)C1` (stereo not given), the INHIBITION is 20.2%. Turning to `O=C(Nc1cccnc1)C1=Cc2ccccc2OC1`, the INHIBITION is on record as 3.62%. The value for `Cc1nonc1CN(C)Cc1nc(-c2cccc(F)c2F)oc1C` was -25.82%. Take `Nc1nccc(N2CCNC(C(=O)NCc3ccccn3)C2)n1` (stereo not given): the INHIBITION worked out at 50.94%. Take `Cc1cccc(CN2C[C@@H]3OCCN(c4ccnc(N(C)C)n4)[C@@H]3C2)c1`: the INHIBITION was found to be 53.55%. With `Cc1nnc(SCC(=O)NCc2ccc3c(c2)CCC(=O)N3)n1C`, the INHIBITION is listed as 26.03%. For `Cc1nc(N2CCOc3ccc(CO)cc3C2)c2nc(C)oc2n1`, the INHIBITION is given as 34.52%.

As to `Cc1noc(CNc2cccc(C(=O)N3CCCC(O)C3)c2)n1` (stereo not given), the INHIBITION stood at 60.9%. With `CCn1ncc(C(=O)NCCc2nc(-c3ccncc3)n[nH]2)c1C`, the INHIBITION amounted to 9.61%. As to `CCSCC(C)NCc1nc(-c2cccnc2)no1` (stereo not given), the INHIBITION was determined as -15.07%.
